Compounds without any hit were thinned out: in the full panel of roughly 79,000, 15% have a hit. A number with no mark means an inactive call. Calls of active or inactive are those of the source. No stated cut-off is given here; in the data, active means growth inhibition above about 70%; inactive means the rest.
What was measured:
[1] = NCI Yeast Anticancer Drug Screen. Data for the rad50 strain (AID 155);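 further: 0% = growth of vehicle-only cultures of the same strain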; conditions: S. cerevisiae rad50 strain growth inhibition, stronger effect = higher value
Procedure, shortened: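 Cells are treated with compound, grown, and their growth is then scored against vehicle-only cultures of the same repair-deficient yeast strain.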

[2] = NCI Yeast Anticancer Drug Screen. Data for the mec2-1 strain (AID 157); conditions: S. cerevisiae mec2-1 strain, stronger effect = higher value
Procedure, shortened: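 Yeast mec2-1 mutant treated with compound. Readout: growth inhibition vs vehicle controls.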

[3] = NCI Yeast Anticancer Drug Screen. Data for the sgs1 mgt1 strain (AID 161);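 further: 0% = growth of cultures given vehicle only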; conditions: S. cerevisiae sgs1 mgt1 strain, stronger effect = higher value
Procedure, shortened: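 Inhibition of yeast growth, normalised to vehicle-treated controls, is reported for a strain bearing genetic alterations in DNA damage repair.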

[4] = NCI Yeast Anticancer Drug Screen. Data for the cln2 rad14 strain (AID 165);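 further: 0% = growth equal to vehicle treated cultures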; conditions: S. cerevisiae cln2 rad14 strain, stronger effect = higher value
Procedure, shortened: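 cln2 rad14 yeast strain; compound exposure; growth inhibition read vs vehicle controls.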

[5] = NCI Yeast Anticancer Drug Screen. Data for the bub3 strain (AID 167); conditions: S. cerevisiae bub3 mutant strain, stronger effect = higher value
Procedure, shortened: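 Part of a panel of yeast mutants defective in DNA damage repair or cell cycle regulation. Each strain is grown with compound, and inhibition is calculated relative to solvent-treated cultures.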

[6] = NCI Yeast Anticancer Drug Screen. Data for the mlh1 rad18 strain (AID 175); conditions: S. cerevisiae mlh1 rad18 strain growth inhibition, stronger effect = higher value
Procedure, shortened: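 Yeast w/ defined DNA-repair lesions; compound exposure; growth vs vehicle controls → % inhibition.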

[7] = at 5.0 µM (retest, dose inferred, filed as 0.5)
[8] = at 50.0 µM (retest, dose inferred, filed as 5.0)

| SMILES | growth inhibition [1, 7] | growth inhibition [1, 8] | growth inhibition ([1]; at 50.0 µM) | growth inhibition [2, 7] | growth inhibition [2, 8] | growth inhibition ([2]; at 50.0 µM) | growth inhibition [3, 7] | growth inhibition [3, 8] | growth inhibition ([3]; at 50.0 µM) | growth inhibition [4, 7] | growth inhibition [4, 8] | growth inhibition ([4]; at 50.0 µM) | growth inhibition [5, 7] | growth inhibition [5, 8] | growth inhibition ([5]; at 50.0 µM) | growth inhibition [6, 7] | growth inhibition [6, 8] | growth inhibition ([6]; at 50.0 µM) |
| --- | --- | --- | --- | --- | --- | --- | --- | --- | --- | --- | --- | --- | --- | --- | --- | --- | --- | --- |
| Cc1nc(C)c(C(=O)NNC(=O)C[N+](C)(C)C)cc1C(=O)NNC(=O)C[N+](C)(C)C | 66% | 8% | -23.2% | 18% | 7% | -8.4% | -36% | -29% | 5.8% | -2% | -4% | 7.2% | -20% | 8% | -15.2% | 17% | 14% | -25.4% |
| N#Cc1sc2c(c1OC(=O)c1ccc(Cl)cc1)c(=O)n(-c1ccccc1)c(=S)n2-c1ccccc1 | -4% | -16% | 1.5% | 5% | -24% | 2.4% | -3% | 0% | -0.45% | 5% | 6% | 34.5% | -3% | 2% | 4.95% | -2% | 1% | -7.35% |
| CC(=O)O[C@@H]1c2c(c3c(=O)c4cccc(O)c4c(=O)c=3c2=[N+]=[N-])[C@H](OC(C)=O)[C@@H](OC(C)=O)[C@]1(C)O | 99% (active) | 99% (active) | 92% (active) | 99% (active) | 99% (active) | 93.7% (active) | 99% (active) | 99% (active) | 93% (active) | 99% (active) | 99% (active) | 91.3% (active) | 98% (active) | 99% (active) | 91.4% (active) | 99% (active) | 99% (active) | 91.6% (active) |
| O=C1CC2Sc3ccccc3N=C2N1c1ccc(Cl)cc1Cl (configuration not stated) | 36% | 96% (active) | 88.2% (active) | 33% | 100% (active) | 93.2% (active) | 42% | 100% (active) | 88.8% (active) | 34% | 73% (active) | 65.2% | 39% | 99% (active) | 92% (active) | 47% | 98% (active) | 89.6% (active) |
| COc1ccc2ccccc2c1/C=C/C(=O)c1ccccc1 | -3% | 34% | 54.6% | 7% | 43% | 19.4% | 11% | 47% | 42.4% | -19% | 40% | 56.2% | -8% | 58% | 46% | 1% | 72% (active) | 46.4% |
| CC1(c2ccccc2)OC1C(=O)N(c1ccccc1)c1ccccc1 (configuration not stated) | 14% | 99% (active) | 95.8% (active) | 18% | 99% (active) | 85% (active) | 12% | 98% (active) | 53.3% | 15% | 97% (active) | 96.7% (active) | 22% | 98% (active) | 92.7% (active) | 21% | 97% (active) | 97.7% (active) |
| CCCCCCCCCCCCCCCCCC(=O)Nc1ccn(C2OC(CO)C(O)C2O)c(=O)n1 (configuration not stated) | 19% | 4% | 75.2% (active) | 9% | 15% | 83.6% (active) | 43% | 41% | 67.8% | 40% | 45% | 80.2% (active) | 48% | 43% | 82.3% (active) | 15% | 4% | 82.8% (active) |
| CCCCCCCCCC(C)CC(=O)NCCCN(C)CCCCN(C)C (configuration not stated) (tested in a mixture with another compound) | -24% | 67% | 88.8% (active) | 26% | 68% | 80.2% (active) | 35% | 93% (active) | 87% (active) | 28% | 27% | 62.1% | -17% | 86% (active) | 90.2% (active) | 34% | 76% (active) | 82.3% (active) |
| CC1(C)CCC2(C(=O)O)CCC3(C)C(=CCC4C5(C)CC(O)C(O)C(C)(C(=O)O)C5CCC43C)C2C1 (configuration not stated) | 99% (active) | 99% (active) | 91.9% (active) | 99% (active) | 99% (active) | 94.6% (active) | 99% (active) | 99% (active) | 93.2% (active) | 99% (active) | 99% (active) | 92.5% (active) | 99% (active) | 99% (active) | 92.4% (active) | 99% (active) | 99% (active) | 91.9% (active) |
| CCOC(=O)Cc1nc2ccccc2s1 | 3% | 100% (active) | 99.2% (active) | 2% | 100% (active) | 99.6% (active) | 6% | 99% (active) | 99.5% (active) | 6% | 98% (active) | 99.2% (active) | 9% | 99% (active) | 98.8% (active) | 2% | 99% (active) | 99.3% (active) |
| C=[CH][Sn]([CH]=C)([S]c1cccc2cccnc12)[S]c1cccc2cccnc12 | 12% | 99% (active) | 92% (active) | 16% | 100% (active) | 91.5% (active) | 27% | 99% (active) | 92.3% (active) | 16% | 99% (active) | 75.5% (active) | 19% | 94% (active) | 83.7% (active) | 18% | 99% (active) | 91.8% (active) |
| Nc1ccccc1O | 26% | 58% | 55.8% | 17% | 37% | 35% | 17% | 40% | 51.1% | 15% | 30% | 8.3% | 54% | 77% (active) | 71% (active) | 45% | 77% (active) | 73.2% (active) |
| CC1(c2cccs2)C(C#N)(C#N)C1(C#N)C#N | 17% | 42% | 92.8% (active) | 9% | 44% | 95.8% (active) | 17% | 39% | 96% (active) | -5% | 30% | 98.4% (active) | -4% | 36% | 95.5% (active) | 9% | 47% | 98.5% (active) |
| COc1ccc(C(=O)C2OC2c2ccccc2)cc1 (configuration not stated) | -2% | 23% | 42.4% | -6% | 9% | 15.4% | -1% | 20% | 30% | -32% | 3% | 20.1% | 3% | 18% | 58.5% | 7% | 59% | 34.7% |
| CN(C)CCCc1ccc2oc3ccccc3c2c1 | 5% | 65% | 77.8% (active) | 4% | 39% | 40.7% | 6% | 54% | 48.6% | 15% | 34% | 27.1% | 14% | 77% (active) | 69% | 7% | 42% | 48% |
| Nc1ccc(N=Nc2ccccc2)c2ccccc12 | 9% | 96% (active) | 97.8% (active) | 0% | 98% (active) | 99% (active) | 3% | 98% (active) | 98.5% (active) | 0% | 97% (active) | 98.5% (active) | 2% | 99% (active) | 98.3% (active) | 4% | 98% (active) | 97.6% (active) |
| Cc1cccc(-c2csc(N)n2)c1 | 0% | 77% (active) | 61.1% | 3% | 35% | 41% | 2% | 37% | 78% (active) | -1% | 31% | 39.6% | -1% | 44% | 31.1% | 1% | 63% | 65.2% |
| COC1CC(OC(=O)c2ccccc2)C(OC(=O)c2ccccc2)C(C)O1 (configuration not stated) | -5% | -4% | 9.1% | -2% | -2% | 6.1% | -2% | -1% | 7.75% | -4% | -12% | -16.4% | 44% | 64% | 83.9% (active) | -1% | 2% | 1.9% |
| Cc1cccc(/C=N/Nc2cc(C)nc3ccccc23)n1 | 1% | 2% | 92.7% (active) | -3% | -3% | 37.8% | -2% | 35% | 53.6% | 5% | 40% | 53.8% | 2% | 7% | 19.7% | -1% | 34% | 46.4% |

— PubChem BioAssay (NCI)
